# PubChem BioAssay (NCI)
# This is part of a sample that, as a whole, favours compounds with a hit. Of some 79,000 tested, about 15% had one in any assay. A number with no mark means an inactive call. Active and inactive are the calls of the source. No stated cut-off is given here; in the data, active means growth inhibition above about 70%; inactive means the rest.
# Experiments:
# [1] = NCI Yeast Anticancer Drug Screen. Data for the rad52 strain (AID 147);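 further: 0% = growth of vehicle-treated control cultures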; conditions: S. cerevisiae rad52 mutant growth inhibition, stronger effect = higher value
# Procedure, shortened: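 Growth of repair-deficient yeast cells was compared between compound-treated and vehicle-treated cultures to give percent inhibition.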
# [2] = NCI Yeast Anticancer Drug Screen. Data for the wt1 strain (AID 149);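 further: 0% = growth of vehicle-treated wt1 cultures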; conditions: S. cerevisiae wt1 strain (SPY 50644) growth inhibition, stronger effect = higher value
# Procedure, shortened: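 Measured: growth of wt1 yeast under compound versus vehicle treatment, reported as inhibition.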
# [3] = NCI Yeast Anticancer Drug Screen. Data for the rad50EPP+ strain (AID 151);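 further: 0% = growth of vehicle-treated control cultures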; conditions: S. cerevisiae rad50 mutant strain, stronger effect = higher value
# Procedure, shortened: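 Measured: growth inhibition of rad50EPP+ yeast. Reference: vehicle-treated controls. Screen uses strains with defined genetic alterations in DNA damage repair or cell cycle control.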
# [4] = NCI Yeast Anticancer Drug Screen. Data for the mgt1 strain (AID 153); conditions: S. cerevisiae mgt1 mutant growth inhibition, stronger effect = higher value
# Procedure, shortened: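 Compounds were applied to mgt1 mutant yeast, and growth was then compared against vehicle-treated control cultures to give percent inhibition.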
# [5] = NCI Yeast Anticancer Drug Screen. Data for the rad50 strain (AID 155);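 further: 0% = growth of vehicle-only cultures of the same strain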; conditions: S. cerevisiae rad50 strain growth inhibition, stronger effect = higher value
# Procedure, shortened: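 Growth of the mutant yeast was measured after compound exposure and referenced to vehicle-treated cultures.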
# [6] = NCI Yeast Anticancer Drug Screen. Data for the rad14 strain (AID 159);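 further: 0% = growth of vehicle-treated control cultures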; conditions: S. cerevisiae rad14 strain growth inhibition, stronger effect = higher value
# Procedure, shortened: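 Here, inhibition of yeast growth was measured after compound exposure, using a strain with a genetic defect in DNA damage repair and vehicle-treated cultures as the reference.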
# [7] = NCI Yeast Anticancer Drug Screen. Data for the sgs1 mgt1 strain (AID 161);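 further: 0% = growth of cultures given vehicle only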; conditions: S. cerevisiae sgs1 mgt1 strain, stronger effect = higher value
# Procedure, shortened: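 Percent growth inhibition was derived by comparing compound-exposed mutant yeast with vehicle-exposed cultures. The strain carries alterations in DNA damage repair.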
# [8] = NCI Yeast Anticancer Drug Screen. Data for the CLN2oe strain (AID 163);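 further: 0% = growth of vehicle-only control cultures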; conditions: S. cerevisiae CLN2oe strain, stronger effect = higher value
# Procedure, shortened: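 Cells of an engineered yeast line with disturbed cell-cycle regulation are treated with compound. Inhibition of growth is then calculated relative to the vehicle-treated reference.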
# [9] = NCI Yeast Anticancer Drug Screen. Data for the cln2 rad14 strain (AID 165);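 further: 0% = growth equal to vehicle treated cultures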; conditions: S. cerevisiae cln2 rad14 strain, stronger effect = higher value
# Procedure, shortened: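 Strain: cln2 rad14 yeast, altered in cell cycle control and DNA damage repair. Read-out: growth inhibition vs vehicle.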
# [10] = NCI Yeast Anticancer Drug Screen. Data for the bub3 strain (AID 167); conditions: S. cerevisiae bub3 mutant strain, stronger effect = higher value
# Procedure, shortened: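 Whole-cell yeast assay. The mutant strain was incubated with compounds, and growth inhibition was determined by comparison with vehicle-treated cells.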
# [11] = NCI Yeast Anticancer Drug Screen. Data for the wt2 strain (AID 169);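 further: 0% = growth of vehicle-treated yeast cultures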; conditions: S. cerevisiae wt2 strain growth inhibition, stronger effect = higher value
# Procedure, shortened: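 Growth of compound-treated yeast is measured and expressed as inhibition relative to vehicle-only controls.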
# [12] = NCI Yeast Anticancer Drug Screen. Data for the sgs1 strain (AID 173);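 further: 0% = growth of vehicle-only control cultures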; conditions: S. cerevisiae sgs1 mutant, stronger effect = higher value
# Procedure, shortened: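 Strain with an altered DNA repair or cell cycle pathway exposed to compound. Growth then measured. Value = inhibition versus vehicle control.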
# [13] = NCI Yeast Anticancer Drug Screen. Data for the mlh1 rad18 strain (AID 175); conditions: S. cerevisiae mlh1 rad18 strain growth inhibition, stronger effect = higher value
# Procedure, shortened: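 A repair-deficient yeast strain is exposed to test compound, and growth is scored relative to vehicle-treated controls.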
# [14] = NCI Yeast Anticancer Drug Screen. Data for the rad18 strain (AID 177); conditions: S. cerevisiae rad18 mutant growth inhibition, stronger effect = higher value
# Procedure, shortened: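 DNA-repair-defective yeast; compound treatment; growth inhibition scored against vehicle.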
# [15] = NCI Yeast Anticancer Drug Screen. Data for the mec2-1 strain (AID 157); conditions: S. cerevisiae mec2-1 strain, stronger effect = higher value
# Procedure, shortened: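 Compounds were applied to mec2-1 yeast cells. Their growth was then compared with that of vehicle-treated cultures to give growth inhibition.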
# [16] = NCI Yeast Anticancer Drug Screen. Data for the mlh1 strain (AID 171);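 further: 0% = growth of vehicle-treated control cultures of the same strain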; conditions: S. cerevisiae mlh1 strain growth inhibition, stronger effect = higher value
# Procedure, shortened: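 Test agents were incubated with yeast bearing a defined DNA damage repair or cell cycle control alteration; values are growth inhibition normalised to vehicle-treated cultures.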
# [17] = at 5.0 µM (retest, dose inferred, filed as 0.5)
# [18] = at 50.0 µM (retest, dose inferred, filed as 5.0)
compound,measurement,setting,value
COC(=O)c1cc(-c2ccc(C)cc2)[nH]c(=O)c1C#N,growth inhibition,[1]; at 1.2 µM,-2%
same,growth inhibition,[1]; at 3.7 µM,0%
same,growth inhibition,[1]; at 11.0 µM,1%
same,growth inhibition,[1]; at 33.0 µM,-1%
same,growth inhibition,[1]; at 100.0 µM,-4%
same,growth inhibition,[2]; at 1.2 µM,-2%
same,growth inhibition,[2]; at 3.7 µM,-1%
same,growth inhibition,[2]; at 11.0 µM,-1%
same,growth inhibition,[2]; at 33.0 µM,-1%
same,growth inhibition,[2]; at 100.0 µM,0%
same,growth inhibition,[3]; at 1.2 µM,-5%
same,growth inhibition,[3]; at 3.7 µM,-4%
same,growth inhibition,[3]; at 11.0 µM,-5%
same,growth inhibition,[3]; at 33.0 µM,-6%
same,growth inhibition,[3]; at 100.0 µM,-4%
same,growth inhibition,[4]; at 1.2 µM,0%
same,growth inhibition,[4]; at 3.7 µM,0%
same,growth inhibition,[4]; at 11.0 µM,0%
same,growth inhibition,[4]; at 33.0 µM,-1%
same,growth inhibition,[4]; at 100.0 µM,0%
same,growth inhibition,[5]; at 1.2 µM,-1%
same,growth inhibition,[5]; at 3.7 µM,-2%
same,growth inhibition,[5]; [17],-5%
same,growth inhibition,[5]; at 11.0 µM,0%
same,growth inhibition,[5]; at 33.0 µM,-4%
same,growth inhibition,[5]; [18],9%
same,growth inhibition,[5]; at 50.0 µM,86.5% (active)
same,growth inhibition,[5]; at 100.0 µM,-2%
same,growth inhibition,[6]; at 1.2 µM,1%
same,growth inhibition,[6]; at 3.7 µM,-6%
same,growth inhibition,[6]; at 11.0 µM,-6%
same,growth inhibition,[6]; at 33.0 µM,-19%
same,growth inhibition,[6]; at 100.0 µM,-11%
same,growth inhibition,[7]; [17],-4%
same,growth inhibition,[7]; [18],20%
same,growth inhibition,[7]; at 50.0 µM,84.3% (active)
same,growth inhibition,[8]; at 1.2 µM,-3%
same,growth inhibition,[8]; at 3.7 µM,1%
same,growth inhibition,[8]; at 11.0 µM,-1%
same,growth inhibition,[8]; at 33.0 µM,3%
same,growth inhibition,[8]; at 100.0 µM,4%
same,growth inhibition,[9]; [17],30%
same,growth inhibition,[9]; [18],43%
same,growth inhibition,[9]; at 50.0 µM,66%
same,growth inhibition,[10]; at 1.2 µM,-8%
same,growth inhibition,[10]; at 3.7 µM,-6%
same,growth inhibition,[10]; [17],33%
same,growth inhibition,[10]; at 11.0 µM,6%
same,growth inhibition,[10]; at 33.0 µM,-2%
same,growth inhibition,[10]; [18],16%
same,growth inhibition,[10]; at 50.0 µM,52.6%
same,growth inhibition,[10]; at 100.0 µM,-7%
same,growth inhibition,[11]; at 1.2 µM,-2%
same,growth inhibition,[11]; at 3.7 µM,0%
same,growth inhibition,[11]; at 11.0 µM,-2%
same,growth inhibition,[11]; at 33.0 µM,-2%
same,growth inhibition,[11]; at 100.0 µM,-2%
same,growth inhibition,[12]; at 1.2 µM,-4%
same,growth inhibition,[12]; at 3.7 µM,-1%
same,growth inhibition,[12]; at 11.0 µM,-1%
same,growth inhibition,[12]; at 33.0 µM,-2%
same,growth inhibition,[12]; at 100.0 µM,-4%
same,growth inhibition,[13]; [17],0%
same,growth inhibition,[13]; [18],-1%
same,growth inhibition,[13]; at 50.0 µM,90.2% (active)
same,growth inhibition,[14]; at 1.2 µM,-17%
same,growth inhibition,[14]; at 3.7 µM,-11%
same,growth inhibition,[14]; at 11.0 µM,-16%
same,growth inhibition,[14]; at 33.0 µM,-11%
same,growth inhibition,[14]; at 100.0 µM,-18%
CC/C(=C(\c1ccccc1)c1ccc(OCCN(C)C)cc1)c1ccccc1,growth inhibition,[1]; at 1.2 µM,15%
same,growth inhibition,[1]; at 3.7 µM,11%
same,growth inhibition,[1]; at 11.0 µM,38%
same,growth inhibition,[1]; at 33.0 µM,98% (active)
same,growth inhibition,[1]; at 100.0 µM,98% (active)
same,growth inhibition,[2]; at 1.2 µM,8%
same,growth inhibition,[2]; at 3.7 µM,-8%
same,growth inhibition,[2]; at 11.0 µM,22%
same,growth inhibition,[2]; at 33.0 µM,98% (active)
same,growth inhibition,[2]; at 100.0 µM,50%
same,growth inhibition,[3]; at 1.2 µM,12%
same,growth inhibition,[3]; at 3.7 µM,2%
same,growth inhibition,[3]; at 11.0 µM,1%
same,growth inhibition,[3]; at 33.0 µM,97% (active)
same,growth inhibition,[3]; at 100.0 µM,97% (active)
same,growth inhibition,[5]; at 1.2 µM,9%
same,growth inhibition,[5]; at 3.7 µM,21%
same,growth inhibition,[5]; [17],44%
same,growth inhibition,[5]; at 11.0 µM,64%
same,growth inhibition,[5]; at 33.0 µM,98% (active)
same,growth inhibition,[5]; [18],99% (active)
same,growth inhibition,[5]; at 50.0 µM,90% (active)
same,growth inhibition,[5]; at 100.0 µM,97% (active)
same,growth inhibition,[15]; at 1.2 µM,-9%
same,growth inhibition,[15]; at 3.7 µM,-11%
same,growth inhibition,[15]; [17],46%
same,growth inhibition,[15]; at 11.0 µM,46%
same,growth inhibition,[15]; at 33.0 µM,98% (active)
same,growth inhibition,[15]; [18],99% (active)
same,growth inhibition,[15]; at 50.0 µM,93.4% (active)
same,growth inhibition,[15]; at 100.0 µM,97% (active)
same,growth inhibition,[6]; at 1.2 µM,-26%
same,growth inhibition,[6]; at 3.7 µM,-9%
same,growth inhibition,[6]; at 11.0 µM,89% (active)
same,growth inhibition,[6]; at 33.0 µM,97% (active)
same,growth inhibition,[6]; at 100.0 µM,96% (active)
same,growth inhibition,[7]; [17],-12%
same,growth inhibition,[7]; [18],98% (active)
same,growth inhibition,[7]; at 50.0 µM,92.8% (active)
same,growth inhibition,[8]; at 1.2 µM,4%
same,growth inhibition,[8]; at 3.7 µM,14%
same,growth inhibition,[8]; at 11.0 µM,82% (active)
same,growth inhibition,[8]; at 33.0 µM,98% (active)
same,growth inhibition,[8]; at 100.0 µM,97% (active)
same,growth inhibition,[9]; [17],30%
same,growth inhibition,[9]; [18],99% (active)
same,growth inhibition,[9]; at 50.0 µM,92% (active)
same,growth inhibition,[10]; at 1.2 µM,5%
same,growth inhibition,[10]; at 3.7 µM,10%
same,growth inhibition,[10]; [17],24%
same,growth inhibition,[10]; at 11.0 µM,38%
same,growth inhibition,[10]; at 33.0 µM,98% (active)
same,growth inhibition,[10]; [18],92% (active)
same,growth inhibition,[10]; at 50.0 µM,91.5% (active)
same,growth inhibition,[10]; at 100.0 µM,98% (active)
same,growth inhibition,[11]; at 1.2 µM,-9%
same,growth inhibition,[11]; at 3.7 µM,-15%
same,growth inhibition,[11]; at 11.0 µM,55%
same,growth inhibition,[11]; at 33.0 µM,98% (active)
same,growth inhibition,[11]; at 100.0 µM,97% (active)
same,growth inhibition,[16]; at 1.2 µM,-3%
same,growth inhibition,[16]; at 3.7 µM,0%
same,growth inhibition,[16]; at 11.0 µM,82% (active)
same,growth inhibition,[16]; at 33.0 µM,97% (active)
same,growth inhibition,[16]; at 100.0 µM,97% (active)
same,growth inhibition,[13]; [17],46%
same,growth inhibition,[13]; [18],99% (active)
same,growth inhibition,[13]; at 50.0 µM,40.4%
same,growth inhibition,[14]; at 1.2 µM,13%
same,growth inhibition,[14]; at 3.7 µM,12%
same,growth inhibition,[14]; at 11.0 µM,71% (active)
same,growth inhibition,[14]; at 33.0 µM,98% (active)
same,growth inhibition,[14]; at 100.0 µM,98% (active)
